Bioassay records from PubChem BioAssay.
A selection: hits, their analogues and other compounds. The true share with any hit is near 4.6%.
GPR32 ag – qHTS for Agonists of Human Resolvin D1 Receptor DRV1. activation, % at 76.9 µM. 48,000 compounds, 2.5% hits. AID 1346428, 2018. Probable G-protein coupled receptor 32 (Homo sapiens), O75388. CHO-K1 GPR32 beta-arrestin PathHunter luminescence, 90 min; zero percent set by DMSO-only wells;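 active = activation of at least 60% and not above a set upper limit, about 1 call in 100 departs from these limits; inconclusive = activation of 40% to 60%, or above that upper limit; inactive = activation under 40%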
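CHO-K1 cells stably expressing ProLink-tagged GPR32 and Enzyme Activator-tagged beta-arrestin were seeded at 2,500 cells/well overnight, exposed to compounds for 90 min at 37 °C, then read by beta-Gal complementation chemiluminescence after 1 h detection reagent.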
HTT promoter inh – Primary qHTS for Identification of Small Molecule Inhibitors of Huntingtin Promoter Activity. HEK293 HTT promoter firefly luciferase reporter, 24 h. 48,000 compounds, 0.93% hits. Potency, µM (top dose mostly 57.5 µM), actives largely listed as inhibitors. AID 1508623, 2021; also: nearly all actives have a fitted effect of over 50% in size
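Firefly luciferase signal from promoter-reporter HEK293 cells was scaled between vehicle (0%) and zero RLU (-100%). Compounds were tested at final concentrations of up to 57.5 uM over 24 h at 37 degrees C. PTC124 at 50 uM final served as control inhibitor.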
HTT-AS promoter – Primary qHTS for Identification of Small Molecule Activators of Huntingtin-Antisense Promoter Activity. HEK293 HTT-AS promoter firefly luciferase reporter, 24 h; response scale: percent change from vehicle, -100% = no light. Potency, µM (highest dose often 57.5 µM), most hits filed as activators. 48,000 compounds, 0.24% hits; also: nearly all actives have a fitted effect of over 55% in size
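HEK293 luciferase promoter-reporter cells (2,500/well) plated 24 h, then compounds added at up to 57.5 uM final for 24 h at 37 °C. Firefly luminescence by Dual-Glo, normalized to vehicle (0%) and zero RLU (-100%).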
NTMT1 inhibitor – Primary qHTS for Inhibitors of N-terminal methyltransferase 1 (NTMT1): MTaseGlo Assay; Potency, µM (series often up to 114 µM), most hits filed as inhibitors; AID 1645870, 2021; NTMT1 MTase-Glo SAH luminescence, purified enzyme; 59,000 compounds, 2.5% hits; N-terminal Xaa-Pro-Lys N-methyltransferase 1 (Homo sapiens), Q9BV86; also: nearly all actives have a fitted effect of over 65% in size
Target sequence (Q9BV86 whole entry, looked up): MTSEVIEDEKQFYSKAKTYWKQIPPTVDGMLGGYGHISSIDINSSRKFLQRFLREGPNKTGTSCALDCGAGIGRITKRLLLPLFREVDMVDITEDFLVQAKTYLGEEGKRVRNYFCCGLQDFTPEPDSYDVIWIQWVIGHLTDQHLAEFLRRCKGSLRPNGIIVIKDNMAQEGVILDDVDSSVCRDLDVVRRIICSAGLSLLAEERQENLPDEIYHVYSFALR
CLK4 inh-1 – Confirmation Assay for Inhibitors of CDC-like Kinase 4 (Kinase-Glo Assay): SAR round 2; shares compounds with NTMT1 inhibitor; recombinant Clk4, Kinase-Glo ATP luminescence, 4.5 h; Potency, µM (titrated, usually from 76.9 µM), most hits filed as inhibitors; 90 compounds, 90% hits; AID 493204, 2011
CLK4 inh-2 – Kinase Inhibition Study on Inhibitors of CDC-like Kinase 4 (Reaction Biology data): SAR round 2; shares compounds with NTMT1 inhibitor; Reaction Biology kinase assay, 10 uM ATP; Potency, µM, hits mostly inhibitors; 65 compounds, 100% hits; calls by dose curve
DYRK1A RBC – Kinase Inhibition Study on Inhibitors of Dyrk1a (Reaction Biology data). shares compounds with NTMT1 inhibitor. Reaction Biology kinase assay, 10 uM ATP. Potency, µM, actives largely listed as inhibitors. 65 compounds, 90% hits;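 active = compounds that showed inhibition of Dyrk1a and received a fitted potency; inactive = compounds that showed no inhibition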
CLK2 inh – Kinase Inhibition Study on Inhibitors of CDC-like Kinase 2 (Reaction Biology data); 65 compounds, 90% hits; shares compounds with NTMT1 inhibitor; Reaction Biology kinase assay, 10 uM ATP; Potency, µM, actives largely listed as inhibitors; AID 504427, 2011;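 active = compound that inhibits Clk2 kinase in the dose series, with an IC50 potency reported; inactive = no inhibition seen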
CLK3 RBC – Kinase Inhibition Study on Inhibitors of CDC-like Kinase 3 (Reaction Biology data); shares compounds with NTMT1 inhibitor; recombinant CLK3 kinase assay, 10 uM ATP; Potency, µM, most hits filed as inhibitors; 65 compounds, 40% hits; AID 504428, 2011;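 active = compounds that inhibited Clk3 enough in the ten-dose series to give a half-maximal potency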
Target sequence (P49761 whole entry, looked up): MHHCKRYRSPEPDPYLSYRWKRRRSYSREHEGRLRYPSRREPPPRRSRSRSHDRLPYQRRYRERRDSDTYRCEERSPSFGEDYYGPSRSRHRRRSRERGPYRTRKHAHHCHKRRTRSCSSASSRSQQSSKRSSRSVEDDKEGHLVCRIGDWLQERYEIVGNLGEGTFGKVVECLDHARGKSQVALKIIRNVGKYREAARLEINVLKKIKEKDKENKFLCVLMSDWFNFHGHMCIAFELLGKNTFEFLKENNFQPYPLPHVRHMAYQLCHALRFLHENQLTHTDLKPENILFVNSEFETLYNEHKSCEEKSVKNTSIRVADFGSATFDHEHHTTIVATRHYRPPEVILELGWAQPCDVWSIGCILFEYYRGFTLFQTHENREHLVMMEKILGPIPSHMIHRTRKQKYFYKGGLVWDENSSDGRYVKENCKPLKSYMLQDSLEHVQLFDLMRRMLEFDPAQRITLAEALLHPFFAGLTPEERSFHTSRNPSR
DYRK1B RBC – Kinase Inhibition Study on Inhibitors of Dyrk1b (Reaction Biology data). shares compounds with NTMT1 inhibitor. Recombinant Dyrk1b kinase assay, 10 uM ATP. Potency, µM, actives largely listed as inhibitors. 65 compounds, 80% hits;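 active = compounds whose dose response shows an inhibitor phenotype against the kinase Dyrk1b; inactive = compounds showing no inhibitor phenotype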
CLK1 inh – Kinase Inhibition Study on Inhibitors of CDC-like Kinase 1 (Reaction Biology data) | recombinant Clk1 kinase assay, 10 uM ATP | 65 compounds, 90% hits | shares compounds with NTMT1 inhibitor | Potency, µM, actives largely listed as inhibitors;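 active = compounds that block the splicing kinase Clk1 enough to give a fitted half-inhibition concentration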
Sfp qHTS opt – qHTS Assay for Inhibitos of Bacillus subtilis Sfp phosphopantetheinyl transferase (PPTase): Chemistry Optimization Followup; shares compounds with NTMT1 inhibitor; purified Sfp PPTase enzyme activity, qHTS; Potency, µM (top dose mostly 114 µM), hits mostly inhibitors; 230 compounds, 78% hits; AID 540350, 2011
Bsub HM489 growth – qHTS for Inhibitos of Bacillus subtilis Sfp phosphopantetheinyl transferase (PPTase): Chemistry Optimization Followup in B. Subtilis HM489. AID 540353, 2011. shares compounds with NTMT1 inhibitor. B. subtilis HM489 (acpS-) growth, BacTiter-Glo, 5 h. 220 compounds, 50% hits. Potency, µM (doses to about 114 µM), hits mostly inhibitors
Sfp PPTase gel – Gel-Based Assay for Inhibitos of Bacillus subtilis Sfp phosphopantetheinyl transferase (PPTase): Chemistry Optimization Followup. purified Sfp PPTase, gel-based product detection. 220 compounds, 54% hits. Potency, µM (doses to about 250 µM), hits mostly inhibitors. shares compounds with NTMT1 inhibitor
Sfp SAR2 – qHTS Assay for Inhibitors of Bacillus subtilis Sfp phosphopantetheinyl transferase (PPTase): SAR Round 2 | shares compounds with NTMT1 inhibitor | purified Sfp enzyme, PPTase activity, qHTS | Potency, µM (series often up to 57.1 µM), hits mostly inhibitors | 230 compounds, 87% hits
HSD17B4 inh – Extended Characterization of HPGD Inhibitors: Counterscreen Against HSD17b4 | shares compounds with NTMT1 inhibitor | purified HSD17B4, estradiol/NAD+, NADH fluorescence | Potency, µM (doses to about 57.1 µM), most hits filed as inhibitors | 230 compounds, 10% hits
ALDH1A1 inh – Extended Characterization of HPGD Inhibitors: Counterscreen Against ALDH1A1; Potency, µM (highest dose often 57.1 µM), most hits filed as inhibitors; 230 compounds, 93% hits; AID 743195, 2013; shares compounds with NTMT1 inhibitor; recombinant ALDH1A1, NADH fluorescence, propionaldehyde/NAD+
NNMT counter – Counterscreen qHTS for Inhibitors of N-terminal methyltransferase 1 (NTMT1): NNMT MTaseGlo assay; 120 compounds, 10% hits; AID 1645878, 2021; NNMT MTase-Glo luminescence, SAH detection; shares compounds with NTMT1 inhibitor; Potency, µM (series often up to 57.1 µM), usual class: inhibitors
Numbers stand for hits; . = inactive; ? = inconclusive; / = not tested or not shown. Unless noted, calls follow the shape of the dose curve; as a rule, active = well fitted curve in the direction sought with a large enough effect; inconclusive = small, poorly fitted or top-dose-only effect, or another doubt; inactive = no such curve, though single readings can be large; an effect the other way counts as inactive or inconclusive.

SMILES	GPR32 ag	HTT promoter inh	HTT-AS promoter	NTMT1 inhibitor	NNMT counter	others
c1ccc(-n2ncc3c(NC4CCCC4)ncnc32)cc1	.	.	?	.	/
C/C=C/c1ccc2oc(-c3ccc(O)c(OC)c3)c(C)c2c1	/	/	/	.	.
O=C(O)c1ccc(-c2ccc3ncnc(NCC4CCCO4)c3c2)o1 (stereo not given)	/	/	/	.	/	CLK4 inh-1=0.82µM;CLK4 inh-2=3.4;DYRK1A RBC=30µM;CLK2 inh=20µM;CLK3 RBC=.;DYRK1B RBC=12µM;CLK1 inh=44µM
COc1ccc2[nH]c3c(c2c1)CCN[C@]31CS[C@@H]2c3c(OC(C)=O)c(C)c4c(c3[C@H](COC1=O)N1[C@@H]2[C@H]2c3c(cc(C)c(OC)c3O)C[C@@H]([C@@H]1O)N2C)OCO4	/	/	/	.	/
N[C@@H](CCC(=O)O)C(=O)N[C@@H](Cc1c[nH]c2ccccc12)C(=O)O	/	/	/	.	/
O=C(O)c1ccc(-c2ccc3ncnc(NCc4nccs4)c3c2)o1	/	/	/	.	/	CLK4 inh-1=0.92µM;CLK4 inh-2=1.9;DYRK1A RBC=41µM;CLK2 inh=27µM;CLK3 RBC=.;DYRK1B RBC=18µM;CLK1 inh=39µM
Cc1ccc(NC(=O)Cn2c(=O)c3cc(Cl)ccc3n3nncc23)cc1	.	.	.	.	/
C[N+]1(CC2COC(c3ccccc3)(c3ccccc3)O2)CCCCC1 (stereo not given)	.	.	.	?	.
COc1cc2ncnc(Nc3cccc(I)c3)c2cc1OC	/	/	/	22µM	?
CCN1CCN(C(=S)c2ccc(O)cc2)CC1	/	/	/	.	/	Sfp qHTS opt=19µM;Bsub HM489 growth=.;Sfp PPTase gel=?;Sfp SAR2=18µM;HSD17B4 inh=.;ALDH1A1 inh=?
CCS(=O)(=O)N1CCc2cc(C(=O)NCCc3ccc(OC)cc3)ccc21	.	.	.	?	/
Nc1ncnc2c1nc(N)n2[C@@H]1O[C@H](CO)[C@@H](O)[C@H]1O	/	/	/	.	.
Cc1ccnc(NC(=S)N2CCN(c3ccc(N)cc3)CC2)c1	/	/	/	?	/	Sfp qHTS opt=?;Bsub HM489 growth=?;Sfp PPTase gel=.;Sfp SAR2=10µM;HSD17B4 inh=?;ALDH1A1 inh=9.6µM
COc1ccc(N2CCN(C(=S)Nc3cc(C)ccn3)CC2)cc1	/	/	/	50µM	/	Sfp qHTS opt=12µM;Bsub HM489 growth=33µM;Sfp PPTase gel=.;Sfp SAR2=10µM;HSD17B4 inh=.;ALDH1A1 inh=6.8µM
OCc1ccc(-c2ccc3ncnc(NCC4CCCO4)c3c2)o1 (stereo not given)	/	/	/	/	/	CLK4 inh-2=13;DYRK1A RBC=.;CLK2 inh=.;CLK3 RBC=.;DYRK1B RBC=45µM;CLK1 inh=50µM
CCc1ccccc1-c1nc(NCc2ccc(-c3cccnc3)cc2)c2ccccc2n1	/	/	/	.	/
